Hits are enriched below; roughly 3% of the tested compounds scored in any of these assays.
Insulin prom inh – TRM-6 insulin promoter activity inhibition | TRM-6 cells (human fetal islet line), insulin promoter-eGFP reporter, imaging; reporter expression induced with tamoxifen | inhibition, % at 2 µM | 0.9% of 130,000 active | AID 1273;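 active = inhibition above the mean plus 3 SD, with well images judged a real hit on visual review, cut at about 60% in these data, passing the limit was not always enough; inconclusive = inhibition over the cutoff but images rejected on review; inactive = inhibition not above the cutoff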
Measles CPE – protection of cells from measles virus; Measles virus-infected cells, CPE protection, absorbance; protection (pct of control), % at 4 µM; 1.5% of 140,000 active; in the data active = protection mostly above about 24%, no sharp cut-off; inactive = mostly below about 26%
sdo1 growth – compounds rescuing growth of sdo1-depleted yeast, bone marrow failure model | S. cerevisiae sdo1-depleted JHY4D growth rescue, OD600 30 h; hits give high values; pdr5 snq2 efflux-pump mutant strain | z-score at 10 µM | 0.21% of 140,000 active;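 active = z-score above 3 at both the 24 hr and the 30 hr optical density reads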
ROMK primary – modulators of human ROMK potassium channel | Tet-inducible ROMK, thallium flux fluorescence; actives lie on both sides | B-score at 10 µM | 2% of 130,000 active;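 active = signal ratio slope over the read window, or its plate-corrected B-score, at least 3 SD from the plate mean, either direction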;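 also: B-score of the F/F0 ratio slope over 7 to 12 s after thallium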
Target sequence (P48048 whole entry, looked up): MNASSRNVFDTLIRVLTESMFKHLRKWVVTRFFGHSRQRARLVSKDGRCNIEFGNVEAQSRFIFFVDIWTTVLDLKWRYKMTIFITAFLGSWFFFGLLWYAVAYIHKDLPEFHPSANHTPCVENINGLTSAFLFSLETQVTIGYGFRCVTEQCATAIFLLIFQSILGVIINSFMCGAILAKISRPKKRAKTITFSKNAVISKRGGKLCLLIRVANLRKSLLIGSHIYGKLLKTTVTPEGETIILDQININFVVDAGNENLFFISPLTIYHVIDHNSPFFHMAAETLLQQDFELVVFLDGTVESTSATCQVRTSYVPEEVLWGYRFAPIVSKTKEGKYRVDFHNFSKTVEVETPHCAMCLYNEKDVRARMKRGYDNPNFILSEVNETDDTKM
ROMK retest – retested hit modulating human ROMK potassium channel; shares compounds with ROMK primary; ROMK thallium flux, fluorescence ratio; hits give low values; normalized thallium flux (F/F0 slope) at 10 µM; 54% of 3,000 active;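 active = Flux at 10 µM at least 3 SD below or above vehicle control mean in one or both replicates; inconclusive = no clear call, values can overlap the other calls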
Each line names hits and unclear results; the compound was inactive in the other large screens (follow-up assays come after a bar, where shown).

Cc1ccc2nc(-c3ccc(NC(=O)COC(=O)c4ccco4)cc3)sc2c1	none (no result: Insulin prom inh, ROMK primary)
O=C(c1ccncc1)N(c1ccc2oc3c(c2c1)CCCC3)S(=O)(=O)c1ccc(F)cc1	none
COC(=O)C1C(=O)OC(C)(C)C1C(C)C(=O)c1ccc(C)cc1C (configuration not stated)	none (no result: Measles CPE, sdo1 growth)
NC(=O)c1cc(-c2ccccc2)nc(Oc2ccccc2)n1	ROMK primary -3.6 | ROMK retest inactive
Cc1ncsc1CCOC(=O)c1ccc(Cl)cc1	none (no result: Insulin prom inh, Measles CPE, sdo1 growth)
Cc1cccc(N2CCN(C(c3ccccc3)c3nnnn3C(C)(C)C)CC2)c1C (configuration not stated)	ROMK primary -3.3 | ROMK retest inactive
CC(NCC(O)COCc1ccc(Cl)cc1)c1ccccc1 (configuration not stated)	ROMK primary -2.03 (no result: Measles CPE, sdo1 growth) | ROMK retest 0.0491
COC(=O)c1cc(C(=O)N2CCN(c3cccc(C)c3C)CC2)cc([N+](=O)[O-])c1	ROMK primary 2.83 (no result: Insulin prom inh, Measles CPE, sdo1 growth) | ROMK retest inconclusive
CCc1ccc(C(=O)OCC(=O)c2c(N)n(CC(C)C)c(=O)n(C)c2=O)cc1	ROMK primary -10.6 (no result: Measles CPE, sdo1 growth) | ROMK retest inactive
O=C1/C(=C/c2cccnc2)SC(=S)N1CC1CCCO1 (configuration not stated)	ROMK primary -3.98 (no result: Measles CPE, sdo1 growth) | ROMK retest inconclusive
Cc1cccc(NC(=O)/C(C#N)=C\c2cccnc2)c1	none (no result: ROMK primary)
COc1ccc2c(n1)Sc1nc3ccccc3nc1N2	none (no result: Insulin prom inh, Measles CPE, sdo1 growth, ROMK primary) | ROMK retest 0.0566
Cc1ccccc1C(=O)NNC(=S)Nc1cccc(C(F)(F)F)c1	none (no result: ROMK primary) | ROMK retest 0.0643
CN(C(=O)COC(=O)COc1ccc(Cl)cc1)C1CCCCC1	none (no result: ROMK primary) | ROMK retest inactive
O=c1c2ccccc2[nH]c(=S)n1-c1cccc(S(=O)(=O)N2CCCC2)c1	none (no result: Insulin prom inh, ROMK primary)
S=C(NCCc1ccccc1)N1CCN(C2CCCCC2)CC1	ROMK primary -2.75 (no result: Insulin prom inh, Measles CPE, sdo1 growth) | ROMK retest 0.0628
Nc1nonc1C(=O)NCCNCc1ccccc1OCc1ccc(F)cc1	none (no result: ROMK primary) | ROMK retest 0.062
Cc1cccc(CN2CCN(c3ccccn3)CC2)c1	none (no result: Measles CPE, sdo1 growth, ROMK primary)
COc1ccccc1-n1cnc2cc(NCc3ccco3)ccc21	ROMK primary 7.9 (no result: Insulin prom inh) | ROMK retest inactive
CCCCc1cc(=O)oc2cc(C)cc(O)c12	none (no result: ROMK primary) | ROMK retest 0.0542
CC(C)(C)n1nc(C2CC2)cc1NC(=O)Nc1ccc(Cl)cc1	none (no result: Insulin prom inh, Measles CPE, sdo1 growth, ROMK primary) | ROMK retest inactive
O=C(NCc1ccc(Cl)cc1Cl)C1CCN(S(=O)(=O)c2ccc3c(c2)OCCCO3)CC1	none (no result: Insulin prom inh, ROMK primary)
COc1ccc(C(=O)Nc2cc(C(C)=O)c(C)oc2=O)cc1	none (no result: Insulin prom inh, Measles CPE, sdo1 growth)
CC(C)(C)C(=O)c1cnc(Nc2ccccc2Cl)s1	ROMK primary 5.41 | ROMK retest inactive
CCNc1ccc(S(=O)(=O)N(C)C)cc1NCC(=O)Nc1ccc(Br)cc1F	ROMK primary -3.2 | ROMK retest 0.062
CCC1C2CN(C(C)=O)CC=C2C(C#N)=C(N)C1(C#N)C#N (configuration not stated)	none (no result: ROMK primary)
CCN1CCc2c(C#N)c(N3CCCCC3)nc(NCc3ccccc3)c2C1	ROMK primary -2.57 | ROMK retest 0.0655
COc1ccc(C=O)cc1COc1ccc(F)cc1F	none (no result: ROMK primary)
CC1(C)NC(=O)N(CCCCOc2ccc(Cl)cc2C=O)C1=O	ROMK primary 3.9 (no result: Insulin prom inh, Measles CPE, sdo1 growth) | ROMK retest inactive
Cc1ccc(NCc2nnc(SCC(=O)NCc3ccco3)n2CC2CCCO2)cc1Cl (configuration not stated)	ROMK primary -2.8 | ROMK retest 0.067
CC(C)CC(=O)c1c[nH]c(C(=O)NCc2cccs2)c1	none
O=c1c2cccnc2[nH]c(=S)n1CCCN1CCN(c2ccc(F)cc2)CC1	none
NC(=O)COn1c(SCC(N)=O)nc2ccccc2c1=O	none (no result: Insulin prom inh, Measles CPE, sdo1 growth)
CC(=O)c1ccc(NC(=S)NC(C)c2ccc(Cl)cc2Cl)cc1 (configuration not stated)	none (no result: Measles CPE, sdo1 growth)
CCCN(CCC)C(=O)c1cc2c(=O)[nH]c3ccc(C)cc3c2s1	ROMK primary -4.24 (no result: Measles CPE, sdo1 growth) | ROMK retest inactive
CCCCNC(=O)/C(C#N)=C/c1cccnc1	ROMK primary -3.27 | ROMK retest 0.05
CCOc1ccc2ncc(S(=O)(=O)c3ccc(C)cc3)c(N3CCC4(CC3)OCCO4)c2c1	none (no result: Insulin prom inh, ROMK primary) | ROMK retest 0.0626
O=C(NCc1ccc(-n2cccc2)cc1)c1cccc(F)c1	none (no result: Measles CPE, sdo1 growth, ROMK primary)
CCOc1ccc(C(=O)Nc2ccc3c(c2)OCCO3)cc1[N+](=O)[O-]	ROMK primary -3.3 (no result: Measles CPE, sdo1 growth) | ROMK retest inactive
N#CC1=C(SCC(=O)NC23CC4CC(CC(C4)C2)C3)NC(=O)C(C#N)C12CCCCC2 (configuration not stated)	ROMK primary -3.69 | ROMK retest 0.0569
COc1ccc(CCn2c(NN)nc3c2c(=O)[nH]c(=O)n3C)cc1	ROMK primary 4.84 (no result: Insulin prom inh, Measles CPE, sdo1 growth) | ROMK retest inconclusive
CCOc1ccc(C(=O)Nc2ccc3c(c2)OCCO3)cc1OC	none (no result: ROMK primary)
O=C(O)c1cc(N2N=C(C(F)(F)F)/C(=C/C=C/c3ccco3)C2=O)ccc1Cl	ROMK primary -5.27 (no result: Measles CPE, sdo1 growth) | ROMK retest 0.049
CCCC(=O)Nc1sc(C)c(C)c1C(=O)Nc1cccc(C)c1	none (no result: ROMK primary)
O=S(=O)(Nc1cccc(-c2cn3cccnc3n2)c1)c1ccc(-c2ccccc2)cc1	none (no result: ROMK primary) | ROMK retest inactive
CCN1CCc2c(C#N)c(N3CCOCC3)nc(NCc3ccccc3)c2C1	none
O=C(O)c1ccc(OCCn2ccnc2)cc1	none | ROMK retest inactive
CCC(C)c1ccc(OCCn2ccnc2)cc1 (configuration not stated)	none
CCC(C)NC(=O)C1CCN(S(=O)(=O)c2ccc(OC)cc2)CC1 (configuration not stated)	none
O=C(Nc1ccc(N2CCN(C(=O)c3ccco3)CC2)cc1)c1cccnc1Cl	none (no result: Insulin prom inh, Measles CPE, sdo1 growth)
NS(=O)(=O)c1ccc(CCNC(=O)c2ccc(C#CC3(O)CCCCC3)cc2)cc1	none (no result: Measles CPE, sdo1 growth) | ROMK retest inactive
Cc1ccc(C(=O)Nc2nc3n(n2)C(c2ccccc2)CC(=O)N3)cc1 (configuration not stated)	none (no result: Insulin prom inh, Measles CPE, sdo1 growth)
COc1ccc(-c2ccnc(-c3ccc(O)cc3)n2)cc1	ROMK primary 3.17 (no result: Insulin prom inh, Measles CPE, sdo1 growth) | ROMK retest inactive
O=C(NCc1ccccc1)c1ccc(Br)cc1	ROMK primary -4.5 (no result: Insulin prom inh, Measles CPE, sdo1 growth) | ROMK retest inconclusive
O=[N+]([O-])c1c(Nc2ccccn2)cc(Cl)c2nonc12	ROMK primary -8.63 (no result: Insulin prom inh, Measles CPE, sdo1 growth) | ROMK retest 0.0434
O=C(/C(C=Nc1ccc(Br)cc1)=C(/O)c1ccco1)C(F)(F)F	none (no result: Insulin prom inh, ROMK primary)
COC(=O)c1cc(C(=O)N2CCN(c3ccccc3OC)CC2)cc([N+](=O)[O-])c1	none (no result: Measles CPE, sdo1 growth)
Cc1ccc(-c2nnc(CSc3nnc(COc4ccccc4)n3-c3ccccc3)o2)cc1	ROMK primary -3.49 | ROMK retest 0.0533
O=C(c1cccc2ccccc12)N1CCN(c2ccc([N+](=O)[O-])c(N3CCOCC3)c2)CC1	none (no result: Insulin prom inh, ROMK primary) | ROMK retest inactive
COc1ccc(N2CC(NC(=O)NCCC(C)C)CC2=O)cc1 (configuration not stated)	none (no result: Insulin prom inh, ROMK primary)
Cn1nc(-c2ccc(Cl)cc2)c2cc(C(=O)NCCCN3CCCC3)sc21	none (no result: Insulin prom inh, ROMK primary) | ROMK retest 0.059
Fc1ccc(Nc2nnc(C(F)(F)F)s2)cc1Cl	none (no result: Insulin prom inh, Measles CPE, sdo1 growth, ROMK primary) | ROMK retest 0.0615
CC(=O)c1ccc(O)c(CO)c1	none (no result: Insulin prom inh) | ROMK retest inactive
Cc1nnc(SCC(=O)c2ccccc2)n1Cc1ccccc1	none (no result: Insulin prom inh, ROMK primary)
CCOc1ccccc1NC(=O)C(NCC1(N2CCCCC2)CCCCC1)c1ccccc1 (configuration not stated)	ROMK primary -3.44 (no result: Measles CPE, sdo1 growth) | ROMK retest 0.0642

Source: PubChem BioAssay
